Assay [1] addresses Lysosomal acid glucosylceramidase (Homo sapiens) (UniProt P04062). Kind of assay: Glucocerebrosidase-p2 (AID 348; in the data active = potency below about 10 µM; also: potency is read from the fitted curve at half-maximal effect). The settings on record: purified GBA, blue fluorogenic substrate, 40 min. The procedure, abridged:
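Compounds titrated from 0.6 nM upwards against 0.2 nM enzyme in pH 5.9 citric acid/KH2PO4, taurocholate, tween-20; blue fluorogenic substrate 80 uM, 40 min room temperature, stopped and read Ex 365/Em 440 for AC50.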

Assay [2] in a line: AP1 Signaling Pathway (AID 357). Also: % is scaled to controls: 0 for no effect and ±100 for the full control effect. The settings on record: ME-180 AP-1-bla reporter, EGF-induced, beta-lactamase ratio, 5 h; at 7.69 µM (top of the series) unless noted. The procedure, abridged: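 ME-180 cells with beta-lactamase reporter under AP-1 response element, stimulated with EC50 EGF; compounds tested in titration series, 5 h at 37 °C. CCF4 substrate added 2.5 h at room temperature; 460/530 nm emission ratio gave %activity and AC50.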

In assay [3] the target is Cytochrome P450 1A2 (Homo sapiens) (UniProt P05177). Put plainly: p450-cyp1a2 (AID 410; calls by dose curve; also: potency is read from the fitted curve at half-maximal effect;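 as to activity change, negative = inhibition: -100% = full effect of reference inhibitor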). To be noted: recombinant CYP1A2, luciferin-ME demethylation, luminescence; series mostly up to 57 µM. A digest of the protocol: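 Human CYP1A2 (20nM) demethylated Luciferin-ME at its Km (100uM) in 100mM KPO4. After 10 min compound preincubation, NADPH regeneration ran the reaction 60 min at room temperature. Luciferin was read by luminescence, normalized to 57 uM furafylline.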
Sequence of Cytochrome P450 1A2 (Homo sapiens) (P05177 whole entry, looked up): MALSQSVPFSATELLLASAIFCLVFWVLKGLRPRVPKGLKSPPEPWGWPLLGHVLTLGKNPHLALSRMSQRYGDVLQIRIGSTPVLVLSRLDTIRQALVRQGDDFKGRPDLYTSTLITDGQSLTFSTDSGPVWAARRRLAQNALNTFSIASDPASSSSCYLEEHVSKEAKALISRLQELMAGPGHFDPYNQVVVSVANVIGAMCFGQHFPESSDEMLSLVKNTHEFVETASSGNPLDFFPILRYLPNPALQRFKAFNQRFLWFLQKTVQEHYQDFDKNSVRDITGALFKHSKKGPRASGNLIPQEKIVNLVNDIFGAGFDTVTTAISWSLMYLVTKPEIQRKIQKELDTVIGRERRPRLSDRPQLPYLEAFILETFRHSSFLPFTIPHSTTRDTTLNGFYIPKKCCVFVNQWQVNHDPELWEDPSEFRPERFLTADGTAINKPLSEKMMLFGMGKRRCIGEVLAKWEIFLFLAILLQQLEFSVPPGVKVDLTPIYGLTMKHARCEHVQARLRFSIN

The nature of assay [4]: NFAT Signaling Pathway (AID 444).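 Also: carbachol stimulus at about its EC50 of 1 µM final; % is scaled to controls: 0 for no effect and ±100 for the full control effect.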 To be noted: Jurkat NFAT-bla M1, carbachol, beta-lactamase ratio, 5 h; at 7.69 µM (top of the series) unless noted. The procedure, abridged:
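Jurkat cells with NFAT-driven β-lactamase reporter and co-expressed M1 receptor, stimulated with carbachol (final 1 uM, ~EC50), compound titration, 5 h at 37 °C. CCF4 loaded 1 h at RT; 460/530 nm ratio gave %activity and AC50.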

Assay [5] can be described thus: Stat Signaling Pathway (AID 446).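 Also: ME-180 cervical cancer cells given 40 pM IL-6 alongside compound; SIE-controlled beta-lactamase reporter measured as 460/530 nm FRET emission ratio; % is scaled to controls: 0 for no effect and ±100 for the full control effect.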 The settings on record: ME-180 SIE beta-lactamase reporter, IL-6 stimulated, 5 h; at 7.69 µM (top of the series) unless noted. A digest of the protocol: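 Screening format detects activators and inhibitors alike: ME-180 SIE-bla cells stimulated at 40 pM IL-6 for 5 hrs with compound, then dual-emission beta-lactamase read at 405 nm excitation.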

The target in assay [6] is Glucocorticoid receptor (Homo sapiens) (UniProt P04150). Kind of assay: GR-EFC Redistribution (AID 451; calls by dose curve; also: potency is read from the fitted curve at half-maximal effect). To be noted: CHO-K1 GR-EFC translocation, beta-gal luminescence, 2 h. The procedure, abridged: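 CHO-K1 cells expressing nuclear EA and GR-ED fragments of b-gal; compounds titrated up to 46 uM final, 2 h at 37 C. GR nuclear translocation read as complemented b-gal luminescence after 1 h RT detection.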
Sequence of Glucocorticoid receptor (Homo sapiens) (P04150 whole entry, looked up, the tested form may be a part): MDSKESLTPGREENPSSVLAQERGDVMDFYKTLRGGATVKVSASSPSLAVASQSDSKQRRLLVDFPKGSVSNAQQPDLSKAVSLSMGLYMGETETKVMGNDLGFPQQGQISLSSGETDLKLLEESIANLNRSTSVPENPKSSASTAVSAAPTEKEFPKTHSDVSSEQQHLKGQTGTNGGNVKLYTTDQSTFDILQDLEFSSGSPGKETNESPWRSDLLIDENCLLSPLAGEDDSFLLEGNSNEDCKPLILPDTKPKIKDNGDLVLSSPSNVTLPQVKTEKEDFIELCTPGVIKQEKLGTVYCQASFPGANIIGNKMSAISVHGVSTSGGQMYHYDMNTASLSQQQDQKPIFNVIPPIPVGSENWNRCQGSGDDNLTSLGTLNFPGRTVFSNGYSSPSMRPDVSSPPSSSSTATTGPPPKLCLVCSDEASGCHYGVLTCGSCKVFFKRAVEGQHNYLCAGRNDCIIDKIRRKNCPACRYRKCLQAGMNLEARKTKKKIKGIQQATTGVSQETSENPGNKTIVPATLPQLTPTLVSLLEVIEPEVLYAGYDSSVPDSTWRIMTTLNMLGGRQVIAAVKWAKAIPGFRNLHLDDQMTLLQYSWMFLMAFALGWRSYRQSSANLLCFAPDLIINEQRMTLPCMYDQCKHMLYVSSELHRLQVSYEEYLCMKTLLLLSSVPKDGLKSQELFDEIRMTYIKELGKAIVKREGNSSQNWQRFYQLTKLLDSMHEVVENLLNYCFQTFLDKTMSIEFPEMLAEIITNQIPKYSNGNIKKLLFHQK

The target in assay [7] is Mitogen-activated protein kinase 10 (Mus musculus) (UniProt Q61831). Kind of assay: JNK3 AlphaScreen Assay (AID 530).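 Also: kinase came from lysate of stimulated human HepG2 cells; signal reports phosphorylation of biotinylated GST-cJun 1-79 at Ser73 with 10 µM ATP; % is scaled to controls: 0 for no effect and ±100 for the full control effect.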 The settings on record: JNK3 lysate, c-Jun phosphorylation; series mostly up to 57.1 µM. The procedure, abridged: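 qHTS format: compounds tested as titrations against IL-1beta/TNF-alpha-activated HepG2 lysate JNK3 with biotin-GST-cJun substrate and 10 uM ATP at room temperature. Loss of anti-phospho-cJun AlphaScreen signal indicates inhibition.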
On the technique in general: Bead proximity is the source of the signal in Alpha formats.

For assay [8], the target named is 3',5'-cyclic-AMP phosphodiesterase 4B (Homo sapiens) (UniProt Q07343). Put plainly: qHTS Assay for Inhibitors of PDE-IV (AID 607; active = well fitted activation curve with a large enough effect in the main read-out, with a control signal flat, not every such curve was filed as active; also: % of control where 0% means no effect). To be noted: HEK293 ACTOne CNG channel cells, membrane potential fluorescence; series mostly up to 22.9 µM. The procedure, abridged:
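The readout is membrane depolarisation from a cAMP-sensing CNG channel, detected with a potential dye at ex 535/em 590. Cells were HEK293-derived (endogenous PDE-IV) at 1000 cells/well, titrated up to 22.9 uM final.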
On the technique in general: qHTS replaces the single test concentration by a dilution series.

Assay [9] is described as follows: qHTS Assay for Lipid Storage Modulators (AID 1519; calls by dose curve). The settings on record: Drosophila S3 cells, BODIPY lipid droplet/cell ratio, laser cytometry, cells loaded with oleic acid; for activity change, negative = inhibition: at 57.5 µM (top of the series). The procedure, abridged:
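Cells seeded at 5,000 per well were treated with compounds over a concentration series and loaded with oleic acid (400 uM, as added). Lipid droplet fluorescence (488 nm excitation, 500-530 nm channel) was read by laser-scanning cytometry and normalized to 20 uM Triacsin C.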

Assay [10] can be described thus: Primary qHTS for small molecule stabilizers of the endoplasmic reticulum resident proteome: Secreted ER Calcium Modulated Protein (SERCaMP) assay (AID 1508630; active = well fitted inhibition curve with a large enough effect; also: % is scaled to controls: 0 for no effect and ±100 for the full control effect). To be noted: SH-SY5Y GLuc-SERCaMP (Gaussia luciferase released on ER calcium loss) secretion, thapsigargin, luminescence; series mostly up to 38.4 µM. A digest of the protocol: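 GLuc-SERCaMP-expressing SH-SY5Y cells, pretreated 16 h with compound, are challenged with thapsigargin to empty ER calcium stores; after 4 h, coelenterazine is added directly to the medium and luminescence is imaged.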

Where [11] appears, read: measured here: cell count channel max response.
Where [12] appears, read: measured here: lipid channel max response.

Inconclusive results are not listed. Active and inactive are the calls of the source. Unless noted, calls follow the shape of the dose curve; as a rule, active = well fitted curve in either direction with a large enough effect (not every such curve was filed as active); inconclusive = small, poorly fitted or top-dose-only effect, or another doubt; inactive = flat fitted curve, though single readings scatter.

Sequence of Lysosomal acid glucosylceramidase (Homo sapiens) (P04062 whole entry, looked up): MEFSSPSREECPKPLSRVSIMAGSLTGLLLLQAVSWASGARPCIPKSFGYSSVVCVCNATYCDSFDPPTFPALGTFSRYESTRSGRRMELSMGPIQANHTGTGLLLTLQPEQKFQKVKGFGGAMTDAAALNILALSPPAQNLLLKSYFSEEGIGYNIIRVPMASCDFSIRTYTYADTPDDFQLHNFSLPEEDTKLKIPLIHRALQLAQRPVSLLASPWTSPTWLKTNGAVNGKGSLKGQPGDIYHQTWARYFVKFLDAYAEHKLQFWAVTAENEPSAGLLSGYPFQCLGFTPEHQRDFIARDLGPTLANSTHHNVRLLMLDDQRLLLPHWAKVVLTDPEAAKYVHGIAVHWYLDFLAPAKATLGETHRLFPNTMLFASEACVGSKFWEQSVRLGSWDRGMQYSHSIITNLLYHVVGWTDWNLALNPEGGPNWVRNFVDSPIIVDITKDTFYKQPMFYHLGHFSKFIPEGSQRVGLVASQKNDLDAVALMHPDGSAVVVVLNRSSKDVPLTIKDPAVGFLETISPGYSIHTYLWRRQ
Sequence of 3',5'-cyclic-AMP phosphodiesterase 4B (Homo sapiens) (Q07343 whole entry, looked up): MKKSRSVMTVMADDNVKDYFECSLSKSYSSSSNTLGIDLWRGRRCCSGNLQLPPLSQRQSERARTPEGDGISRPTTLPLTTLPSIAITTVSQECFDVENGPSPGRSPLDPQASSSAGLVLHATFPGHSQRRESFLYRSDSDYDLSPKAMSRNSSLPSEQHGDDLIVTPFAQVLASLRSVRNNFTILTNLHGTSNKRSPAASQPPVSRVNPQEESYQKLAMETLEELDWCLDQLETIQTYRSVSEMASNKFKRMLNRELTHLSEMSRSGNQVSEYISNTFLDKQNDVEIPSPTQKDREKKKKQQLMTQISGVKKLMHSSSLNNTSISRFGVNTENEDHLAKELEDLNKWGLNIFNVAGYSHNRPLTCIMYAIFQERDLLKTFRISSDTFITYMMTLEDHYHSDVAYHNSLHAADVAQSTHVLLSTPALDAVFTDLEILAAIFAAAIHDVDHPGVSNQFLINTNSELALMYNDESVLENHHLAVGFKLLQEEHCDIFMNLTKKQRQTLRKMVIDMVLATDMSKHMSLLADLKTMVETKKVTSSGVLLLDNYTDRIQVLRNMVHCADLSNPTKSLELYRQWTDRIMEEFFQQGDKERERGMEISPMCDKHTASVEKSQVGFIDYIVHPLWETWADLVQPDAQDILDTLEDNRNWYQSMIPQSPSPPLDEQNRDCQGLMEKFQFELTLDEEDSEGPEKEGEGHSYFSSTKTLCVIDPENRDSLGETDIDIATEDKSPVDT

As to `O=C(c1csnn1)N1CCC[C@@]2(CCN(c3ncccn3)C2)C1`, the Potency in [1] is > 11.4 µM (inactive); in assay [3] it was 12.6 µM (active); in assay [6], > 46 µM (inactive). For the same molecule, the activity change, negative = inhibition in [2] is -0.372% (inactive); in assay [4], 8.43% (inactive); in assay [9] it was 7.22% (inactive). Further, in assay [5], the activity, negative = inhibition was 1.56% (inactive). For the same molecule, in [7], the molecule was classed as inactive. For the same molecule, the Potency entry in [8] and in assay [10] was “inactive” each time. Besides, the max response in assay [9] (setting [11]) is 8.99%; in assay [9] (setting [12]) it was 21.1%.
Turning to `COc1ccc(NC(=O)N2CC[C@@]3(CCCNC3)C2)cc1`, the Potency was > 11.4 µM (inactive) in assay [1] and > 46 µM (inactive) in assay [6]. Besides, the activity change, negative = inhibition in [2] is -15.6% (inactive); in assay [4], -5.59% (inactive); in assay [9], -2.79% (inactive). Moreover, the Potency result in assay [3], in [8] and in [10] was “inactive” throughout. The activity, negative = inhibition in assay [5] was -0.259% (inactive). The molecule was called inactive in assay [7]. For the same molecule, the max response is -3.47% in assay [9] (setting [11]) and -5.51% in assay [9] (setting [12]).
For `COCC(=O)N1CCC2(CC1)CN(C(=O)Nc1ccc(OC)cc1)C2`, the Potency in assay [1] is > 11.4 µM (inactive); in [6], > 46 µM (inactive). For the same molecule, the activity change, negative = inhibition in [2] is -2.15% (inactive); in [4], 21.1% (inactive); in assay [9], 3.11% (inactive). Further, the Potency result in [3], in assay [8] and in assay [10] was “inactive” each time. In addition, the activity, negative = inhibition in assay [5] was 2.17% (inactive). The outcome in [7] was inactive. Moreover, the max response in [9] (setting [11]) was determined as 23%; in assay [9] (setting [12]) it was 29.3%.
Take `COc1ccccc1CN1CCCC2(CCNCC2)C1`: the Potency was > 11.4 µM (inactive) in assay [1] and > 46 µM (inactive) in assay [6]. Further, the activity change, negative = inhibition was -7.6% (inactive) in [2], -29.2% (inactive) in [4] and 6.8% (inactive) in [9]. Moreover, the Potency entry in [3], in assay [8] and in [10] was “inactive” each time. For the same molecule, in assay [5], the activity, negative = inhibition is 2.38% (inactive). Moreover, the call in assay [7] was inactive. Also, the max response in assay [9] (setting [11]) worked out at 4.5%; in [9] (setting [12]) it was 14.4%.
As to `COCC(=O)N1CCC2(CC1)CN(C(=O)Nc1cccc(C#N)c1)C2`, the Potency in assay [1] was > 11.4 µM (inactive); in [6], > 46 µM (inactive). In addition, the activity change, negative = inhibition was 12.3% (inactive) in assay [2], 9.29% (inactive) in assay [4] and 1.93% (inactive) in assay [9]. Further, the Potency entry in [3], in [8] and in [10] was “inactive” throughout. Besides, in [5], the activity, negative = inhibition is 11.7% (inactive). Further, in assay [7], the molecule was classed as inactive. Besides, the max response worked out at 8.59% in assay [9] (setting [11]) and 11% in assay [9] (setting [12]).
As to `CC(C)NC(=O)N1CCCC2(CCN(C(=O)c3ccncc3)CC2)C1`, the Potency in [1] was > 11.4 µM (inactive); in assay [6] it was > 46 µM (inactive). For the same molecule, the activity change, negative = inhibition was -8.19% (inactive) in [2], 8.27% (inactive) in [4] and 3.7% (inactive) in [9]. Also, the Potency result in assay [3], in assay [8] and in [10] was “inactive” throughout. Further, the activity, negative = inhibition in assay [5] is -5.11% (inactive). Further, the molecule was classed as inactive in assay [7]. Also, the results for the max response in assay [9] (setting [11]) and in assay [9] (setting [12]) were 13.8% and 22%, respectively.
As for `CC(=O)N1CCC2(CCCN(c3ccccn3)C2)CC1`, the Potency is > 11.4 µM (inactive) in assay [1] and > 46 µM (inactive) in [6]. The activity change, negative = inhibition is 4.59% (inactive) in assay [2], 3.45% (inactive) in assay [4] and 5.15% (inactive) in [9]. Further, the Potency entry in assay [3], in assay [8] and in assay [10] was “inactive” throughout. In addition, in assay [5], the activity, negative = inhibition is -5.49% (inactive). For the same molecule, in [7], the outcome was inactive. Also, the values for the max response in assay [9] (setting [11]) and in [9] (setting [12]) were 19.4% and 28%, respectively.

The values are drawn from PubChem BioAssay (NCATS).
